The entries come from a sample that favours hits as a whole.
aSyn tox rescue: alpha-synuclein toxicity suppression in yeast. S. cerevisiae alpha-synuclein toxicity rescue, BacTiter-Glo growth, 24 h. Potency, µM (top dose mostly 46.1 µM), most hits filed as activators. 94,000 tested, 0.02% active. AID 1347070; active means well fitted activation curve with a large enough effect
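Growth restoration measured by BacTiter-Glo luminescence after 24 hr at 30 deg C; alpha-synuclein yeast, raffinose-pregrown to mid-log, were added at OD600=0.02 in galactose medium onto pinned compounds.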
Hits are given with their value; 0 = inactive.

SMILES	aSyn tox rescue
O=C1CN=C(c2ccccc2)c2cc(Cl)ccc2N1Cc1ccc(Cl)cc1	0
Cc1cccc(CN2C(=O)CN=C(c3ccccc3)c3cc(Cl)ccc32)c1	0
CCc1cccc(NC(=O)CN2C(=O)CN=C(c3ccccc3F)c3cc(Cl)ccc32)c1	20µM
Cc1ccc(-c2nc(CN3C(=O)CN=C(c4ccccc4Cl)c4cc(Cl)ccc43)c(C)o2)cc1	0
CCN(CC)C(=O)c1ccc(NC(=O)CCn2nc(-c3ccc(Cl)cc3)c3ccccc3c2=O)cc1	0

Screens: PubChem BioAssay, National Center for Advancing Translational Sciences (NCATS)
